Results published in PubChem BioAssay AID2551 (National Center for Advancing Translational Sciences (NCATS), 2010).
About 17,000 (5.5%) of roughly 310,000 compounds were called active. Not shown: some 11% with an inconclusive outcome. This is one part of a sample in which actives are shown more often than they occur. The call rests on the fitted dose curve; in most records, active means well fitted inhibition curve with a large enough effect; inconclusive means small, poorly fitted or top-dose-only effect, or effect the other way; inactive means no such curve, though single readings can be large or run the other way.

What follows are molecules tested against Nuclear receptor ROR-gamma (Mus musculus) (UniProt P51450) (assay: qHTS for inhibitors of ROR gamma transcriptional activity). Settings: Drosophila S2 Gal4-RORgamma UAS-luciferase reporter, 20 h; series mostly up to 53.6 µM; activity change, negative = inhibition: at the top concentration.
In short: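 Read-out: Photinus luciferase luminescence; inhibitors lower reporter signal. Insect Schneider cells with Gal4-ROR gamma fusion under metallothionein promoter, UAS reporter; 700 uM final copper sulfate induction, 20 hr, ambient temperature.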
Further: nearly all actives have a fitted effect of over 60% in size.
On the % scale 0 is the no-effect control and ±100 the full control effect; potency means the concentration at half of the fitted maximal effect.

Sequence of Nuclear receptor ROR-gamma (Mus musculus) (P51450 whole entry, looked up, the tested form may be a part): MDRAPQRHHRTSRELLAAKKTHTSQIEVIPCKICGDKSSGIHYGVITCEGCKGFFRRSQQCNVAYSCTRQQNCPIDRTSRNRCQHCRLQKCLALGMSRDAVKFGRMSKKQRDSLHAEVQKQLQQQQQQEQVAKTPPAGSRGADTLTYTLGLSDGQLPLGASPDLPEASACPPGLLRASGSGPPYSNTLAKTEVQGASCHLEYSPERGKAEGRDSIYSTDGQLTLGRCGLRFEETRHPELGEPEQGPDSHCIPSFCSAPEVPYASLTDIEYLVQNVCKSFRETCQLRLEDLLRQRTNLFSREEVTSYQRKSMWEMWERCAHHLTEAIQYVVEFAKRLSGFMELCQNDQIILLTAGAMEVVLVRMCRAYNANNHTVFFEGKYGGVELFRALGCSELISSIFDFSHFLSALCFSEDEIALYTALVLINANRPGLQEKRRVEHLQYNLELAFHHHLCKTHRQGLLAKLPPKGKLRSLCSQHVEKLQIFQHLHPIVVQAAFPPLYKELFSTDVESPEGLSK

SMILES | activity change, negative = inhibition | Potency
C=CCn1c(CCNC(=O)c2cccs2)n[nH]c1=S | – | 17.8 µM (active)
CCOc1ccc(CCNC(=O)CCc2nnc3ccc(N4CCCC4)nn23)cc1OCC | 1.07% (inactive) | –
O=C(/C=C/c1ccco1)NC(=S)N1CCCCC1 | – | 3.98 µM (active)
CC(CCc1ccc(O)cc1)NCc1ccc(Cl)cc1Cl (configuration not stated) | -2.34% (inactive) | –
O=C(Nc1ccc(O)cc1)c1ccc(NC(=O)c2ccco2)cc1 | 7.16% (inactive) | –
Cn1c(=O)n(C)c2cc(/C=N/NC(=O)c3cccc(Br)c3)ccc21 | -10.1% (inactive) | –
Cc1cc(C)c(C#N)c(SCC(=O)Nc2ccccc2)n1 | -8.89% (inactive) | –
CCc1ccc(N2CC(C(=O)Nc3ccc(S(=O)(=O)Nc4nccs4)cc3)CC2=O)cc1 (configuration not stated) | – | inactive
COc1ccc(Cl)cc1C(=O)NNC(=S)NC(=O)/C=C/c1ccco1 | – | 3.98 µM (active)
Cc1cccc(NC(=S)NCCc2ccc(Cl)cc2)c1C | – | 5.62 µM (active)
CCCCNC(=O)CCn1c(=S)[nH]c2cc3c(cc2c1=O)OCO3 | -20.7% (inactive) | –
COc1ccccc1CN1CCNC(=O)C1CC(=O)N(C)CC1CCOCC1 (configuration not stated) | -8.85% (inactive) | –
COc1ccc(N2CC(C(=O)N[C@@H](C)C(=O)N3CCCCC3)CC2=O)cc1 (some centres not stated) | -8.28% (inactive) | –
CCOc1cccc(/C=N/NC(=S)NCCN2CCOCC2)c1O | – | 1.41 µM (active)
COc1ccc(C)cc1NC(=S)N1CCOCC1 | 27.8% (inactive) | –
O=C(CN1C(=O)CSC1=O)N1CCCC(Nc2ccc(F)cc2)C1 (configuration not stated) | 18% (inactive) | –
O=c1cc(-c2ccccc2)nc(N2CCCCC2)[nH]1 | -5.11% (inactive) | –
CC(C)(COC(=O)Nc1ccccc1)COC(=O)Nc1ccccc1 | -2.91% (inactive) | –
C/C(Cc1ccccc1)=N\NC(=O)CNC(=O)c1ccccc1Cl | 22.1% (inactive) | –
Cc1ccc(-n2c(C)cc(/C=N\NC(=O)CC(=O)NC(C)C)c2C)cc1 | -24.7% (inactive) | –
NNC(=O)CSc1nnc(-c2ccccc2)n1-c1ccccc1 | 1.72% (inactive) | –
O=C(CCNC(=O)C1CCN(S(=O)(=O)c2ccccc2)CC1)NC1CC1 | -5.98% (inactive) | –

SMILES | activity change, negative = inhibition | Potency
CCC1(C)Cc2c(sc3[nH]c(=S)n(Cc4ccccc4)c(=O)c23)CO1 (configuration not stated) | – | 0.708 µM (active)
CCCn1nnnc1NC(=O)COc1ccc(Cl)cc1C | – | 0.891 µM (active)
CN(C)S(=O)(=O)c1cccc(NC(=S)NCc2ccc3c(c2)OCO3)c1 | 32.3% (inactive) | –
CCOc1ccc(NC(=S)N2CCC(N(C)CC3CCCO3)CC2)cc1 (configuration not stated) | -15.5% (inactive) | –
Cc1cc(F)ccc1N1CCC(N2CCN(C)C(CCO)C2)CC1 (configuration not stated) | -2.72% (inactive) | –
CC(C)[C@H](NC(=O)N1CCn2c1nc1ccccc12)C(=O)NCCc1ccccc1 | 36.9% (inactive) | –
O=C(Nc1nc(-c2cccnc2)cs1)c1ccccc1F | 10.5% (inactive) | –
Cc1ccnc(N2CCCC(C(=O)NC3CC3)C2)n1 (configuration not stated) | 1.65% (inactive) | –
Cc1ccc2sc(N(CCN(C)C)C(=O)/C=C/c3cccs3)nc2c1C | -30.6% (inactive) | –
CCn1c(=O)c2ccccc2n(CC(=O)N2CCCc3ccccc32)c1=O | -16% (inactive) | –
CSc1ccccc1NC(=O)c1cc(Cl)sc1Cl | 16.4% (inactive) | –
CC(C)C[C@H](NC(=O)N1CC(=O)Nc2ccccc21)C(=O)N[C@H](Cc1ccccc1)C(=O)O | -9.76% (inactive) | –
Cc1onc(-c2c(Cl)cccc2Cl)c1C(=O)NNC(=O)c1c(-c2c(Cl)cccc2Cl)noc1C | 27.9% (inactive) | –
O=C1c2ccccc2NC(c2ccc(-c3cccc(Cl)c3)o2)N1O (configuration not stated) | – | 11.2 µM (active)
O=C(Nc1nc2ccc([N+](=O)[O-])cc2s1)c1ccncc1 | 13% (inactive) | –
Cc1cccc(CSc2nnc(NC(=O)CSc3nnc(C)s3)s2)c1 | -14.5% (inactive) | –
CCOC(=O)C1=C(c2ccccc2)NC(=O)NC1c1cc(OC)c(OC)cc1OC (configuration not stated) | 2.42% (inactive) | –
O=C(CN1C(=O)C2C3C=CC(C3)C2C1=O)Nc1nc(-c2ccccn2)cs1 (configuration not stated) | -0.0112% (inactive) | –
Cc1c(C(C)(C)O)[nH]c2ccc(C#N)cc12 | 14.1% (inactive) | –
COc1ccc(N2CCN(C(=O)[C@@H](NC(=O)c3cc(OC)cc(OC)c3)C(C)C)CC2)cc1 | -4.96% (inactive) | –
Cc1c(C(=O)NCC(c2ccco2)N2CCCC2)oc2ccc(Cl)cc12 (configuration not stated) | 8.17% (inactive) | –
Cc1[nH]n(-c2cccc(Cl)c2)c(=O)c1-c1ccc(Cl)cc1 | -69.7% (inactive) | –

SMILES | activity change, negative = inhibition | Potency
CCn1ccnc1CN(C)C(=O)c1cc(COc2ccc(-n3cncn3)cc2)on1 | -3.57% (inactive) | –
COc1ccc(-c2cc(=O)c3c(O)cc(O[C@@H]4O[C@H](CO[C@@H]5O[C@@H](C)[C@H](O)[C@@H](O)[C@H]5O)[C@@H](O)[C@H](O)[C@H]4O)cc3o2)cc1O | 1.9% (inactive) | –
Cc1cc(C2=NNC(=Nc3ccc(S(=O)(=O)N4CCOCC4)cc3)SC2)c(C)n1CC1CCCO1 (configuration not stated) | 9.62% (inactive) | –
Cc1ccc(-c2nc(CS(=O)(=O)CC(=O)NCc3ccc4c(c3)OCO4)c(C)o2)cc1 | -22.5% (inactive) | –
CCCc1[nH]nc2c1C(c1ccc(OC(=O)c3ccco3)cc1)C(C#N)=C(N)O2 (configuration not stated) | -14.4% (inactive) | –
CCN(CC)CCN(C(=O)c1ccc(S(=O)(=O)N2CCOCC2)cc1)c1nc2cc3c(cc2s1)OCCO3 | 22.5% (inactive) | –
O=C(/C=C\NCC(=O)c1ccccc1)c1ccccc1 | 2.82% (inactive) | –
COc1ccc(S(=O)(=O)N2CCC(C(=O)NCCC(=O)NCc3cccc(OC)c3)CC2)cc1 | 24.5% (inactive) | –
COc1ccc(N(CC(=O)Nc2cc(OC)ccc2OC)S(=O)(=O)c2c(C)noc2C)cc1 | -1.57% (inactive) | –
Cn1nccc1NC(=O)Nc1ccc(OC(F)(F)F)cc1 | 15.9% (inactive) | –
O=C(Nc1nnc(C2CC2)s1)c1ccccn1 | – | 1.12 µM (active)
CC1CCN(C(=O)c2ccc3c(=O)n4c(nc3c2)CCCCC4)CC1 | -0.982% (inactive) | –
CN(C(=O)c1ccccn1)c1nnc(-c2ccccn2)s1 | – | 10 µM (active)
COc1ccc(NS(=O)(=O)c2ccc3oc(SCC(N)=O)nc3c2)cc1 | 43.4% (inactive) | –
CC1=CC(C)(C)N(C(=O)CSc2nccn2C)c2cc(C)ccc21 | – | 11.2 µM (active)
Cn1c(=O)c2ccccc2n(CC(=O)Nc2ccc3c(c2)OCCO3)c1=O | 38.8% (inactive) | –
CCCOc1ccc(N/C=C/C(=O)C(C)(C)C)cc1 | 44.4% (inactive) | –
S=c1[nH]nc(COc2ccccc2)n1-c1ccccc1 | – | 3.98 µM (active)
CCOC(=O)NN1C(=O)c2ccccc2NC1c1ccccc1O (configuration not stated) | – | 11.2 µM (active)
Cc1ccc(CNC(=O)CCS(=O)(=O)c2ccc3c(c2)CC(C)N3C(=O)C2CC2)o1 (configuration not stated) | -5.1% (inactive) | –
Cc1ccc(/C=C2\SC(=S)N(CCC(=O)Nc3ccc(O)cc3)C2=O)cc1 | -15.4% (inactive) | –
Cc1ccc(NC(=O)c2csc3c2CCCC3)cc1 | 12.7% (inactive) | –

SMILES | activity change, negative = inhibition | Potency
O=C1c2cccc3cc(Br)cc(c23)C(=O)N1Nc1ccccc1 | -19.1% (inactive) | –
COC(=O)[C@H](C)NC(=O)Nc1ccc(OC(F)(F)F)cc1 | 5.22% (inactive) | –
O=C(CCOc1ccccc1)NCc1ccccc1 | 5.22% [at 0.365 µM] (inactive) | –
COc1ccc(CC(=O)Nc2ccc(C(=O)NC(C)(C)C)cc2)cc1 | 6.08% (inactive) | –
O=C(N/N=C/c1ccccn1)c1cccnc1 | -45.9% (inactive) | –
C[n+]1ccc(C(=O)NCc2ccccc2)cc1 | -17.6% (inactive) | –
O=C(C1CCCN(S(=O)(=O)c2ccccc2)C1)N1CCN(c2ccc(F)cc2)CC1 (configuration not stated) | 16.8% (inactive) | –
COc1ccc(C2=Nc3cc(C)ccc3OC2)cc1 | – | 10 µM (active)
COc1ccc(CN2CCn3ncc(C(=O)Nc4ccc(Cl)cc4Cl)c3C2=O)cc1 | -17.8% (inactive) | –
O=c1c2ccccc2ncn1/N=C/c1ccccc1 | – | 10 µM (active)
C[C@H](NC(=O)[C@@H]1Cc2ccccc2CN1C(=O)OC(C)(C)C)C(=O)NC1CCCC1 | 4.46% (inactive) | –
O=C(Nc1ccccc1)Nc1nc2ccccc2s1 | -23.2% (inactive) | –
Cn1c(Nc2ccccc2)cc(=O)n(C)c1=O | -4.42% (inactive) | –
COc1ccc(OC)c(NC(=O)c2cccc(S(=O)(=O)N3CCN(C(C)=O)CC3)c2)c1 | -2.46% (inactive) | –
Cc1ccc2nc(NCCCNC(=O)c3cnccn3)c(C#N)cc2c1 | -1.25% (inactive) | –
CCOC(=O)CC1COCCN1C(=O)c1cc(COc2ccc(F)c(F)c2)on1 (configuration not stated) | 39.5% (inactive) | –
CC(C)CC(=O)NC(=S)NNC(=O)c1cccc([N+](=O)[O-])c1 | – | 12.6 µM (active)
COCCOC(=O)c1[nH]c2c(c1C)C(=O)CC(c1ccc(OC)cc1)C2 (configuration not stated) | 30.1% (inactive) | –
CCC(C)N(C)C1CCN(C(=S)Nc2ccc(OC)cc2)CC1 (configuration not stated) | -3.42% (inactive) | –
CCN(C(=O)CN1C(=O)/C(=C/c2ccc(F)cc2)SC1=S)C1CCS(=O)(=O)C1 (configuration not stated) | -12.7% (inactive) | –
CC1C(=O)Nc2ccc(S(=O)(=O)N3CCN(c4ccccc4F)CC3)cc2NC1=O (configuration not stated) | 31.3% (inactive) | –
CSC(=S)N/N=C/c1c[nH]c2ccccc12 | – | 0.398 µM (active)

SMILES | activity change, negative = inhibition | Potency
COc1ccc(S(=O)(=O)NC(C)C(=O)NCc2ccncc2)cc1Cl (configuration not stated) | 3.71% (inactive) | –
O=C(NNC(=O)C(O)c1ccccc1)NC1CCCCC1 (configuration not stated) | 11.9% (inactive) | –
Cc1ccc(CS(=O)(=O)c2ncc(Cl)c(C(=O)Nc3nnc(C)s3)n2)cc1 | – | 14.1 µM (active)
O=C(CCc1ccccc1)NCc1cccnc1 | -3.41% (inactive) | –
CCCc1ccc(OCC(=O)NNC(=S)NC(=O)c2ccco2)cc1 | – | 12.6 µM (active)
COc1ccccc1NC(=O)[C@H](COCc1ccccc1)NC(=O)OC(C)(C)C | -0.0777% (inactive) | –
CCOc1ccc(OCc2ccc(C(=O)N(C)c3ccccc3)o2)cc1 | 41.7% (inactive) | –
COc1cc2[nH]c(=S)n(Cc3ccc(F)cc3)c(=O)c2cc1OC | – | 1.78 µM (active)
CN(C)c1cccc(C(=O)N2CCC(n3nccc3NC(=O)C3CCOC3)CC2)c1 (configuration not stated) | -3.44% (inactive) | –
CCOC(=O)C/C(C)=N\Nc1ccc([N+](=O)[O-])cc1[N+](=O)[O-] | 9.42% (inactive) | –
COc1ccc(NC(=O)COC(=O)Cn2c(C)nc3ccccc32)cc1OC | 16.5% (inactive) | –
Cc1cccc(OCCC(=O)Nc2cc(S(=O)(=O)N3CCCCC3)ccc2N2CCOCC2)c1 | -0.287% (inactive) | –
CC(Oc1ccc(Cl)cc1Cl)C(=O)/C=C/N(C)C (configuration not stated) | -4.84% (inactive) | –
CNC(=S)N/N=C/c1cn(Cc2ccc(C)cc2)c2ccccc12 | 31.1% (inactive) | –
CS(=O)(=O)N(CC(=O)N1CCN(Cc2ccccc2)CC1)c1ccc2c(c1)OCCO2 | -13.4% (inactive) | –
COCc1c(C(=O)N/N=C(\C)c2ccncc2)nnn1-c1nonc1N | 6.85% (inactive) | –
CCOC(=O)C(C)Sc1nc2ccccc2c(=O)n1CC1CCCCC1 (configuration not stated) | 13.1% (inactive) | –
N#CCC(=O)N/N=C/c1cn(Cc2ccc3ccccc3c2)c2ccccc12 | – | 12.6 µM (active)
C[C@@H](NC(=O)[C@@H]1Cc2ccccc2CN1)C(=O)NC1CCCC1 | 5.75% (inactive) | –
